Screening results: PubChem BioAssay, National Center for Advancing Translational Sciences (NCATS)
TRPV1 ag = activates the human vanilloid receptor TRPV1; TRPV1-expressing cells, Fluo-8 calcium influx, agonist mode; activation, % at 8.33 µM; 320,000 compounds, 0.19% hits; Q8NER1; in the data active = activation above about 80%; inconclusive = between about 30% and that limit
Target sequence (Q8NER1 whole entry, looked up): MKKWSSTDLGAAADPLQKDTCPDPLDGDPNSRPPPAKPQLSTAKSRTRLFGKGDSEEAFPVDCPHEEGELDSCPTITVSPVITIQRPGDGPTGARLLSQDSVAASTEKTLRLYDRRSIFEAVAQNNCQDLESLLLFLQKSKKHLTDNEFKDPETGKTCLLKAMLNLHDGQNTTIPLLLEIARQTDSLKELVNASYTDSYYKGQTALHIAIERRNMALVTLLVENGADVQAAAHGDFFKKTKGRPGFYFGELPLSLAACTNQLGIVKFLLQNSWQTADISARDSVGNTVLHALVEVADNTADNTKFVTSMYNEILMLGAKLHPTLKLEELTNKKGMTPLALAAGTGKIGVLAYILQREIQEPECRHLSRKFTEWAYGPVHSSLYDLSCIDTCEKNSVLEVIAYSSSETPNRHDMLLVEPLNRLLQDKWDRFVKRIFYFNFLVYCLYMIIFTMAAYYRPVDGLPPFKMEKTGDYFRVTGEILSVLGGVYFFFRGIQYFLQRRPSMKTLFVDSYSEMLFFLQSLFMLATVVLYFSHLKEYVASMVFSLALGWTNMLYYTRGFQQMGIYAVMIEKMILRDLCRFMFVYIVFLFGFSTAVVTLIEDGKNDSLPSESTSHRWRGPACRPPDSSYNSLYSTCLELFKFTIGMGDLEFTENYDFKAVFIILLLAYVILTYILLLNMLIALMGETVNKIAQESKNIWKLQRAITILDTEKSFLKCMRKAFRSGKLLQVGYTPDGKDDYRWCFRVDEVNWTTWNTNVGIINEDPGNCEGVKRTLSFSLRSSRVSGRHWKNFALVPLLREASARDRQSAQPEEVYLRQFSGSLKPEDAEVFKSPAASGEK
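Fluo-8 calcium influx in TRPV1-expressing cells, kinetic read (ex 480/em 520 nm). Compound added and read 3 min for agonist activity, followed by capsaicin at EC20 final and 2 min further read for enhancement.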
TRPML1 agonist = agonists of human TRPML1 channel | Q9GZU1 | TRPML1-expressing cells, Ca2+ dye fluorescence, FDSS | activation, % (no concentration beside the values) | 410,000 compounds, 0.12% hits; in the data active = activation above about 50%; inconclusive = mostly about 30% to 49%
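Tet-induced TRPML1-DL cells, 1,500 per well, cultured overnight, were loaded with a no-wash Ca2+ dye for 45–90 min. Calcium fluorescence was recorded on the FDSS for 110 s after compound addition, before the EC80 agonist (4 uM 54-4) was added.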
TRHR PAM = allosterically enhances the human TRH receptor; enhancement, % at 2 µM; P34981; 360,000 compounds, 0.66% hits; TRHR cells, fluo-8 calcium fluorescence, EC20 TRH enhancement; in the data active = enhancement above about 30%
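Enhancer read-out: after compound pinning and an initial kinetic agonist-mode read, an EC20 of TRH (10 nM final) was injected and fluo-8 calcium signal (Ex 480/Em 530) followed at 1 s/cycle for 100 cycles in TRHR-expressing cells.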
TRPML1 inh = blocks the human TRPML1 channel; Q9GZU1; TRPML1-inducible cells, Ca2+ dye fluorescence, FDSS; active compounds read low; inhibition of EC80 agonist-evoked calcium signal; activity change, negative = inhibition, % (concentration not given with the values); 390,000 compounds, 0.02% hits; in the data active = activity change below about -50%; inconclusive = between about -30% and that limit;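 note: stimulus is agonist 54-4 at its EC80 concentration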
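Tet-induced TRPML1-DL cells loaded with Ca8 no-wash calcium dye were read kinetically on FDSS. Compound addition was followed by EC80 agonist 54-4 (4 uM final); inhibition was read over 110 s.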
TRPV1 potentiator = enhances activation of the human vanilloid receptor TRPV1. AID 540277. 320,000 compounds, 0.02% hits. potentiation, % at 8.33 µM. TRPV1-expressing cells, Fluo-8 calcium influx, capsaicin EC20 potentiation. Q8NER1; in the data active = potentiation above about 80%; inconclusive = between about 30% and that limit
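TRPV1-expressing cells were cultured overnight at 35.5C and loaded with Fluo-8 calcium dye for 40 to 90 min at room temperature. After a 10 s baseline, compound was added and calcium influx was read kinetically for 3 min (ex 480/em 520 nm).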
TRHR ag = agonists of human TRH receptor; TRHR cells, calcium flux fluo-8, FDSS agonist mode; AID 493084; 360,000 compounds, 0.18% hits; activation, % at 2 µM; in the data active = activation above about 30%
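In this calcium-flux screen, cells bearing human TRHR are dye-loaded with fluo-8, baselined for 10 cycles, then exposed to library compounds; positive kinetic calcium responses during the agonist phase mark hits, with TRH as control.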
Numbers stand for hits; n = inactive; u = inconclusive; x = not tested or not shown. An excerpt weighted towards active compounds, which were near 0.99% of everything screened.

SMILES | TRPV1 ag | TRPML1 agonist | TRHR PAM | TRPML1 inh | TRPV1 potentiator | TRHR ag
CC(=NNC(=O)c1ccncc1)c1ccc2ccccc2c1O | x | 79.5 | x | n | x | x
O=C(C[n+]1ccccc1Cl)c1ccc(F)cc1 | x | n | x | x | x | x
Cc1nn(Cc2ccc(Cl)cc2)c(C)c1NC(=O)CCCn1nc(C)c([N+](=O)[O-])c1C | 93 | n | n | n | n | n
Cn1c(=O)c(NCCc2ccccc2)c2c3c(cccc31)C(=O)c1ccccc1-2 | 92.5 | 104.4 | n | n | n | 175.4
Cc1cccc(N2CCN(S(=O)(=O)c3c(C(=O)N4CCC(C)CC4)c(C)n(C)c3C)CC2)c1C | x | u | n | n | x | n
NC(=O)c1c(NC(=O)c2c(F)cccc2F)sc2c1CCN(Cc1ccccc1)C2 | n | n | n | n | n | 49
O=C(CNC(=O)c1ccc([N+](=O)[O-])cc1)OC(C(=O)Nc1cc(C(F)(F)F)ccc1Cl)c1ccccc1 (stereo not given) | x | x | n | x | x | n
C(=C\c1ccnc2ccccc12)/c1ccc(N2CCOCC2)cc1 | x | n | x | x | x | x
CCOC(=O)c1ccc(NC(=O)c2n[nH]c(=O)c3ccccc23)cc1 | n | n | n | n | n | n
CC(C)N(C)Cc1cn(C)nc1-c1ccc(Oc2ccccc2)cc1 | n | n | 36 | n | n | n
CC(C)(C)n1ncc2c(=O)n(Cc3ccccc3F)cnc21 | x | n | x | n | x | x
CC(C)(C)S(=O)(=O)c1cnc(-c2ccc(Cl)cc2)nc1N | x | 74.2 | n | n | x | n
CCc1cccc(NC(=O)CCc2c(C)nc3c(-c4ccccc4)c(C)nn3c2C)c1 | x | n | n | n | x | n
COc1ccc(C(=O)c2cn(Cc3ccccc3)c3ccccc3c2=O)cc1OC | x | n | 48 | n | x | n
CC(=O)c1ccc(N2CCN(C(=S)NCc3ccco3)CC2)cc1 | n | n | n | n | n | n
Cc1cccc(C(=O)NC(=S)NNC(=O)c2ccc(Cl)cc2)c1 | u | u | n | n | n | n
COC(=O)c1ccc(C(=O)OC)c(NC2=NS(=O)(=O)c3ccccc32)c1 | n | n | n | n | n | n
CC(C)c1ccc(CNNC(=O)c2ccccc2)cc1 | 83 | n | n | n | n | n
Clc1ccccc1CN1CCN(CCCc2ccccc2)CC1 | n | n | n | n | n | n
Cc1ccnc2c(Cl)c(Cl)ccc12 | x | n | x | x | x | x
COC(=O)CN1C(=O)S/C(=C/c2ccc(N3CCCCC3)o2)C1=O | u | n | n | n | n | 56
COc1ccccc1C(=O)NC(CCSC)C(=O)NNC(=O)C(C)Oc1ccccc1F (stereo not given) | n | n | n | n | n | n
CCOc1ccc(NC(=O)CCc2c(C)nc3c(-c4ccccc4)c(C)nn3c2C)cc1 | x | n | 47.8 | n | x | n
CCC(=O)Nc1ccc(-c2nnc(SCc3ccccc3)n2C)cc1 | x | n | x | x | x | x
COC(=O)[C@@H]1CCCN1S(=O)(=O)Cc1ccccc1 | x | n | x | x | x | x
SMILES | TRPV1 ag | TRPML1 agonist | TRHR PAM | TRPML1 inh | TRPV1 potentiator | TRHR ag
O=C(Cc1nnc(CNC(=O)c2ccccc2)s1)Nc1ccc(C(F)(F)F)cc1Cl | x | x | n | x | x | n
Cc1cccn2c(=O)c3cc(C#N)c(=N)n(CCN4CCOCC4)c3nc12 | n | n | 32 | n | n | n
O=C(/C=C\c1cn(-c2ccccc2)nc1-c1ccc2c(c1)OCCO2)N1CCOCC1 | 115 | n | n | n | n | n
C[N+]1(CC(=O)c2ccc(I)cc2)CCOCC1 | x | n | x | x | x | x
COc1cc(/C=C2\Oc3cc(O)ccc3C2=O)ccc1O | n | u | n | n | n | 33
Fc1ccc2[nH]c3c(NCc4ccco4)ncnc3c2c1 | x | n | x | x | x | x
COc1ccc(NC2CCCN(C(=O)c3ccc(OC)o3)C2)cc1 (stereo not given) | u | n | n | n | n | n
O=C(NC(=S)NNC(=O)c1cccs1)c1ccccc1 | n | n | n | n | n | n
N#Cc1nc(Nc2cc(F)cc(F)c2)nc(Nc2cc(F)cc(F)c2)n1 | x | x | n | x | x | n
O=C(Nc1ccc(F)cc1)/C(Cl)=C/c1ccccc1 | 83 | n | n | n | n | n
O=C(NNC(=O)c1cccs1)c1ccc(F)cc1 | n | n | 36 | n | n | n
C[C@H](NC(=O)OC(C)(C)C)C(=O)c1ccco1 | x | n | x | x | x | x
CC(=O)Nc1ccc(Nc2c3c4c(cccc4n(C)c2=O)C(=O)c2ccccc2-3)cc1 | n | n | n | n | n | n
O=C(CSc1nnc2scc(-c3ccccc3)n12)N1CCN(Cc2ccccc2)CC1 | n | n | 39 | n | n | n
Cn1cc(-c2cc3n(n2)CCC(=O)N3CC(=O)O)c2ccccc21 | x | n | 43.4 | n | x | n
O=S(=O)(NCc1ccco1)c1cccc(S(=O)(=O)N2CCCCC2)c1 | n | n | 31.9 | n | n | n
CCC(C)(C)C1CCC(NC(=O)c2ccc(S(=O)(=O)N3CCOCC3)cc2)CC1 (stereo not given) | 80.4 | n | n | n | n | n
Cn1ccc2c(N3CCCCC3)cc3c(c21)C1CCC3C1 (stereo not given) | x | 57.0 | x | n | x | x
O/N=C(/C[n+]1csc2ccccc21)c1ccccc1 | x | n | x | x | x | x
O=C(/C=C/c1ccc(F)cc1)Nc1ccc2[nH]c(=O)[nH]c2c1 | 83.1 | n | n | n | n | n
O=C(NCc1ccccn1)C(=O)NCc1ccccn1 | n | n | n | n | 96.7 | n
OC(COc1ccc2cc(Br)ccc2c1)CN1CCCC1 (stereo not given) | n | n | n | n | n | n
COCCN(Cc1cn(C)nc1-c1ccc(Oc2ccccc2)cc1)C(C)C | n | n | n | n | n | n
CCCC1=NN2C(=N)/C(=C\c3ccc(OCCOc4ccc(NC(C)=O)cc4)c(OC)c3)C(=O)N=C2S1 | n | n | 31 | n | n | n
Cc1ccccc1N(CC(=O)NC1CCCC1)C(=O)c1oc(C(C)(C)C)cc1C | n | 70 | n | n | n | n
SMILES | TRPV1 ag | TRPML1 agonist | TRHR PAM | TRPML1 inh | TRPV1 potentiator | TRHR ag
Cc1ncoc1C(=O)NC1CC(C)(C)Cc2c1cnn2-c1ccc(F)cc1 (stereo not given) | 85 | n | n | n | n | n
COc1ccc(C(=O)NCCS(=O)(=O)NCc2cccnc2)cc1 | n | n | 33 | n | n | n
CC(C)(C)n1ncc2c(=O)n(Cc3ccc(Cl)c(SC(F)(F)F)c3)cnc21 | x | n | x | n | x | x
CCCCc1ccc(NC(=O)COC(=O)c2ccccc2OCC(=O)Nc2ccc(Br)cc2)cc1 | x | n | x | x | x | x
O=C(/C=C/c1ccccc1Cl)N1CCOCC1 | u | n | n | n | n | n
C1=Cc2ccccc2/C1=C\c1cccc(/C=C2\C=Cc3ccccc32)c1 | x | n | x | x | x | x
